# Values without a mark were called inactive.
# Test system: Vero E6 infected with SARS-CoV-2
# Assay: inhibition of SARS-CoV-2 cytopathic effect; higher = more antiviral protection, active = above 15
# Conditions: 48 h
SMILES,inhibition of SARS-CoV-2 cytopathic effect (1 nM) [%],inhibition of SARS-CoV-2 cytopathic effect (8.33 nM) [%],inhibition of SARS-CoV-2 cytopathic effect (100 nM) [%],inhibition of SARS-CoV-2 cytopathic effect (833.33 nM) [%],inhibition of SARS-CoV-2 cytopathic effect (10000 nM)
CCOC(=O)[C@H](CCc1ccccc1)N[C@@H](C)C(=O)N1CCC[C@H]1C(=O)O [enalapril],-1.51,-1.35,-0.07,2.42,0.52%
CC#CC(=O)N1CCC[C@H]1c1nc(-c2ccc(C(=O)Nc3ccccn3)cc2)c2c(N)nccn12 [acalabrutinib],2.14,-0.44,0.31,-0.11,-0.34%
CC(C)(O)c1ccn2c(-c3ccc(F)c(-c4ccc(F)cc4C#N)c3)cnc2c1F,-0.56,0.82,0.5,-1.01,-2.58%
CCc1cnc(N2CCC(c3nc(COc4ccc(-n5cnnn5)cc4)cs3)CC2)nc1,1.55,-3.29,-4.15,-3.29,0.22%
O=C(O)CCCN1C(=O)c2cccc3cccc(c23)C1=O [isodibut],-4.53,-1.77,-4.8,-0.3,-2.2%
O=NN(CCCl)C(=O)NC1CCCCC1 [lomustine],-1.8,1.26,1.76,2.26,-0.14%
C#C[C@]1(O)CC[C@H]2[C@@H]3CCC4=CC(=O)CCC4=C3C=C[C@@]21CC [gestrinone],1.67,0.8,4.87,3.58,5.58%
Cc1nc[nH]c1CCN [4-methylhistamine],-0.91,-0.74,-0.39,-2.08,0%
C[C@@H](c1nc(-c2ccc(C#N)cc2)cs1)[C@](O)(Cn1cncn1)c1cc(F)ccc1F [isavuconazole],-2.38,-2.11,-0.9,1.65,2.79%
Cc1ccnc2c1NC(=O)c1cccnc1N2C1CC1 [nevirapine],-0.06,2.22,0.61,0.25,0.49%
Cc1ccc(F)c(NC(=O)Nc2ccc(-c3cccc4[nH]nc(N)c34)cc2)c1 [linifanib],-2.72,-3.15,-4.95,-2.75,-2.71%
O=C1Cc2c([nH]c3ccc(Br)cc23)-c2ccccc2N1 [kenpaullone],-1.82,-2.19,0.37,0.56,12%
C[C@H](O)[C@H](O)[C@H]1CNc2nc(N)[nH]c(=O)c2N1 [sapropterin],-2.03,2.62,1,0.55,-1.44%
N#C[C@H](O[C@@H]1O[C@H](CO[C@@H]2O[C@H](CO)[C@@H](O)[C@H](O)[C@H]2O)[C@@H](O)[C@H](O)[C@H]1O)c1ccccc1 [amygdalin],0.51,-1.9,0.79,-1.12,0.27%
NC(=O)CN1CC[C@@H](NC(=O)[C@@H]2CCCN2)C1=O,1.05,-1.41,0.01,0.9,0.65%
COc1ccc(C2C(=O)c3ccccc3C2=O)cc1 [anisindione],0.46,1.92,2.19,-3.04,-1.46%
CN1CC(=O)N=C1NC(=O)Nc1cccc(Cl)c1 [fenobam],0.79,2.12,0.63,1.08,-0.64%
S=C(S)N1CCCC1 [pyrrolidine-dithiocarbamate],2.71,4.55,4.28,12.7,24.8% (active)
N[C@@H](C(=O)O)c1ccc(C(=O)O)c(O)c1 (racemic) [4-carboxy-3-hydroxyphenylglycine-(RS)],-0.15,-0.33,0.94,-0.355,-0.565%

# Reference: the supplement of paper PMC13380429
